Experimental findings from PubChem BioAssay AID588511 (Johns Hopkins Ion Channel Center, 2011) are described below.

Screen size: about 310,000 compounds; about 3,600 (1.2%) were called active.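 Rule for the calls: active = ratio plate-corrected score three or more library SD toward inhibition, starting fluorescence score within five deviations; inactive = the rest.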 The entries come from a sample that favours actives as a whole.

The target of this experiment is Anoctamin-1 (Mus musculus) (UniProt Q8BHY3). The experiment in a line: TMEM16A chloride channel inhibitors, primary screen, cell-based, HTS (AID 588511).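 For normalized B-score (activity score, 25-100; higher = stronger inhibition): score derived from kinetic fluorescence span divided by baseline fluorescence per well.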 As to conditions: HEK293 TMEM16A/YFP iodide influx fluorescence, ionomycin; at 10 µM.
Sequence of Anoctamin-1 (Mus musculus) (Q8BHY3 whole entry, looked up): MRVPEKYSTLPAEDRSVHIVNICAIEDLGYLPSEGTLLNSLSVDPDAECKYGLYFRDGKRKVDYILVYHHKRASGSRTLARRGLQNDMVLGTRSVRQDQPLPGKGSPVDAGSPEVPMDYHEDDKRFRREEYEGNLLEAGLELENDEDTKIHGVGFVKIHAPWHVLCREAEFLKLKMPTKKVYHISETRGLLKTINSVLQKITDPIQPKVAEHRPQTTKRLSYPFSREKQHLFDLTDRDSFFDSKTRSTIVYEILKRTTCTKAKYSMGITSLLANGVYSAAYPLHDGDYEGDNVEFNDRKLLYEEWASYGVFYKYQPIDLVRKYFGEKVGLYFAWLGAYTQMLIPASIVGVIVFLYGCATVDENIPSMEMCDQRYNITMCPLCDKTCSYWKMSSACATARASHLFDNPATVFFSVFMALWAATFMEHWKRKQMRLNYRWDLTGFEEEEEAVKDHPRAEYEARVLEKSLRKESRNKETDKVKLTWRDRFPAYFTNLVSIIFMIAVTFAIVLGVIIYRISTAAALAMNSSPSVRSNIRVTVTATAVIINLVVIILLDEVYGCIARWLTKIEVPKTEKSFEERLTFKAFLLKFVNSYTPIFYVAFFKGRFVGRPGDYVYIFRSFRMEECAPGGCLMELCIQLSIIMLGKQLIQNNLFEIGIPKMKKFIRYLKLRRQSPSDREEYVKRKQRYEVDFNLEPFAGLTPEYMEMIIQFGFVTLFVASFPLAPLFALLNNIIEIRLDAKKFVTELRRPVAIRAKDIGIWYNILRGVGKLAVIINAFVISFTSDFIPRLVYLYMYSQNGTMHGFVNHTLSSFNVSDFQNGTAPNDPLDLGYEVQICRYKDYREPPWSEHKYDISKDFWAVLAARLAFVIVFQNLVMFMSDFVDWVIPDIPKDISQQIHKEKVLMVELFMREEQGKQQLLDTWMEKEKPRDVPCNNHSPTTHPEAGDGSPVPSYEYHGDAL
Take `Cc1ccccc1OCC(=O)N(Cc1cccc(F)c1)C1CCS(=O)(=O)C1` (stereo not drawn): the normalized B-score (activity score, 25-100; higher = stronger inhibition) result was “inactive”.
Turning to `COc1ccc(CCNC(=S)N2CCN(S(=O)(=O)c3ccc(Cl)cc3)CC2)cc1`, the normalized B-score (activity score, 25-100; higher = stronger inhibition) entry was “inactive”.
As to `Cc1cccc(-c2c(NC(=O)c3ccco3)oc3ccc(Cl)cc3c2=O)c1`, the normalized B-score (activity score, 25-100; higher = stronger inhibition) result was “inactive”.
Regarding `COc1ccc(CN2CCNC(=O)C2CC(=O)N(C)Cc2ccccn2)cc1OC` (stereo not drawn), the normalized B-score (activity score, 25-100; higher = stronger inhibition) entry was “inactive”.
For `COc1ccc(CCNC(=O)C2CCCN(Cc3nc(-c4cccc(Cl)c4)oc3C)C2)cc1OC` (stereo not drawn), the normalized B-score (activity score, 25-100; higher = stronger inhibition) is 100 (active).
With `O=C(CC1C(=O)NCCN1CC(c1ccccc1)c1ccccc1)NCCc1cn[nH]c1` (stereo not drawn), the normalized B-score (activity score, 25-100; higher = stronger inhibition) result is “inactive”.
As to `COc1ccc(-c2csc(NC(=O)COC(=O)c3ccc(Br)o3)n2)cc1`, the normalized B-score (activity score, 25-100; higher = stronger inhibition) entry is “inactive”.
In the case of `CCCOc1cccc(C(=O)NCCCNC(=O)c2cccnc2)c1` it was “inactive”; in that of `Cc1nc(CNS(=O)(=O)c2ccc(Oc3ccccc3)cc2)cs1`, 100 (active); in that of `COc1ccc(F)cc1C(=O)C1CCCN(C(=O)CCc2ccccn2)C1` (stereo not drawn), “inactive”.
For the compound `O=C(Nc1nnc(S(=O)(=O)N2CCCCCC2)s1)c1cccc(Br)c1`, the normalized B-score (activity score, 25-100; higher = stronger inhibition) result is “inactive”.
In the case of `Fc1ccc2[nH]c3c(N4CCSCC4)ncnc3c2c1` it was 100 (active); in that of `COC(=O)c1ccc(CSc2ccccc2C)o1`, “inactive”.
In the case of `COc1ccc(NS(=O)(=O)c2ccc(C)c(C(=O)NNC(=O)c3csc(N4CCOCC4)n3)c2)cc1`, the normalized B-score (activity score, 25-100; higher = stronger inhibition) result is “inactive”.
On to `O=C(COc1cc(Cl)c(Cl)cc1Cl)NC(=O)NC1CCCC1`, for which the normalized B-score (activity score, 25-100; higher = stronger inhibition) result is “inactive”.
As to `Cc1cc2c(cc1S(=O)(=O)CCC(=O)NCc1ccccc1)OCC(=O)N2`, the normalized B-score (activity score, 25-100; higher = stronger inhibition) entry was “inactive”.
For `CC(=O)N1CCc2cc(S(=O)(=O)NC3CCCCC3)ccc21`, the normalized B-score (activity score, 25-100; higher = stronger inhibition) result was “inactive”.
In the case of `Cc1cc(C)c(NC(=O)CN2CCCCCC2)c(C)c1` it was “inactive”.
For `CC(=O)Nc1cccc(OCC(=O)/C=C2\N(C)c3ccccc3C2(C)C)c1`, the normalized B-score (activity score, 25-100; higher = stronger inhibition) is 100 (active).
On to `COc1cc(Cl)c(C)cc1NC(=O)CSc1nnc(-c2cccnc2)n1Cc1ccco1`, for which the normalized B-score (activity score, 25-100; higher = stronger inhibition) result is “inactive”.
On to `COc1cc(C(C(=O)NC2CCCC2)N(C(=O)c2ccco2)c2ccccc2C(C)=O)cc(OC)c1OC` (stereo not drawn), for which the normalized B-score (activity score, 25-100; higher = stronger inhibition) result was “inactive”.
On to `O=C(NC(=S)Nc1ccccc1C(=O)O)c1ccc(-c2ccc(Br)cc2)o1`, for which the normalized B-score (activity score, 25-100; higher = stronger inhibition) was 100 (active).
With `Cc1ccc(-n2ncc3c(N4CCN(c5ccc(F)cc5)CC4)ncnc32)c(C)c1`, the normalized B-score (activity score, 25-100; higher = stronger inhibition) is 100 (active).
Take `CN(Cc1cccnc1)C(=O)c1cc(COc2ccc3ncccc3c2)on1`: the normalized B-score (activity score, 25-100; higher = stronger inhibition) is 100 (active).
With `COCCN(C(=O)CCC(=O)Nc1nccs1)C(C(=O)NCCC(C)C)c1ccc(F)cc1` (stereo not drawn), the normalized B-score (activity score, 25-100; higher = stronger inhibition) result was “inactive”.
As to `CC(=O)NCCc1ccc(S(=O)(=O)Nc2ccc(C)c(S(=O)(=O)N3CCOCC3)c2)cc1`, the normalized B-score (activity score, 25-100; higher = stronger inhibition) result was “inactive”.
For `O=C(c1ccc(=O)oc1)N1CCC(C(O)(c2ccccc2)c2ccccc2)CC1`, the normalized B-score (activity score, 25-100; higher = stronger inhibition) result is “inactive”.
On to `CC(C)Oc1ccc(/C=C(\NC(=O)/C=C/c2ccco2)C(=O)NCCc2nc3ccccc3[nH]2)cc1`, for which the normalized B-score (activity score, 25-100; higher = stronger inhibition) entry was “inactive”.
Turning to `Cc1ccc(CNS(=O)(=O)CCNC(=O)c2ccccc2)cc1`, the normalized B-score (activity score, 25-100; higher = stronger inhibition) result is “inactive”.
For the compound `Cc1ccc(-c2noc(CSc3nnnn3-c3ccccc3)n2)cc1`, the normalized B-score (activity score, 25-100; higher = stronger inhibition) was 100 (active).
Turning to `COc1cccc(N(C(=O)c2ccn[nH]2)C2(C(=O)Nc3c(C)cccc3C)CCCCC2)c1`, the normalized B-score (activity score, 25-100; higher = stronger inhibition) entry is “inactive”.
On to `COc1ccc(NC(=O)C2COc3ccccc3O2)cc1` (stereo not drawn), for which the normalized B-score (activity score, 25-100; higher = stronger inhibition) entry is “inactive”.
Regarding `CNC(=O)c1[nH]cnc1C(=O)N[C@@H](CC(C)C)C(=O)OC(C)(C)C`, the normalized B-score (activity score, 25-100; higher = stronger inhibition) entry is “inactive”.
Regarding `Cc1ccc(NC(=O)c2nc[nH]c2C(=O)N[C@@H](CCCCNC(=O)OC(C)(C)C)C(=O)OC(C)(C)C)cc1`, the normalized B-score (activity score, 25-100; higher = stronger inhibition) result was “inactive”.
As to `O=C(CSc1nc(=O)n2ccccc2n1)Nc1ccc2c(c1)OCCO2`, the normalized B-score (activity score, 25-100; higher = stronger inhibition) entry is “inactive”.
As for `CCC(=O)Nc1ccc2nc(C)n(Cc3ccccc3Cl)c(=O)c2c1`, the normalized B-score (activity score, 25-100; higher = stronger inhibition) is 100 (active).
For the compound `COc1ccc(-c2nn(C)c(=O)c3ccccc23)cc1NC(=O)COc1ccccc1`, the normalized B-score (activity score, 25-100; higher = stronger inhibition) entry is “inactive”.
Consider `CC(C)(C)c1ccc(CCC2OCC(CN3CCOCC3)O2)cc1` (stereo not drawn), for which the normalized B-score (activity score, 25-100; higher = stronger inhibition) entry was “inactive”.
Take `Cc1noc(C)c1-c1nc(CSc2ccc(Cl)cc2)no1`: the normalized B-score (activity score, 25-100; higher = stronger inhibition) result is “inactive”.
In the case of `Cc1cc2c(cc1C)N(Cc1ccccc1)C1=NCCCN12` it was “inactive”; in that of `CCCC(=O)Nc1ccccc1N1CCN(C(=O)c2ccccc2)CC1`, 25 (active).
In the case of `COc1ccccc1CNC(=O)Cn1c(=O)oc2cc(Cl)ccc21` it was “inactive”.
In the case of `Cc1cnc(C)c(N2CCN(C(=O)C3CCC(=O)N(CCc4cccc(F)c4)C3)CC2)n1` (stereo not drawn) it was “inactive”; in that of `COC(=O)c1c(C)c(C)nc(N)c1C#N`, “inactive”; in that of `O=C(Nc1cccc(Cl)c1)Nc1ccccc1NS(=O)(=O)c1cccs1`, 100 (active).
Take `Cc1c(C(=O)OC(C)C)sc(NC(=O)c2cccnc2)c1C#N`: the normalized B-score (activity score, 25-100; higher = stronger inhibition) was 100 (active).
For the compound `O=C(NCCC1CCCCN1S(=O)(=O)c1ccccc1)C(=O)NCC1CCCO1` (stereo not drawn), the normalized B-score (activity score, 25-100; higher = stronger inhibition) entry is “inactive”.
Turning to `Cc1ccc(CN(C)CC(=O)Nc2cccc([N+](=O)[O-])c2)o1`, the normalized B-score (activity score, 25-100; higher = stronger inhibition) entry is “inactive”.
`CCOC(=O)N/N=C1\CC(C)S(=O)(=O)c2ccc(Cl)cc21` (stereo not drawn): the normalized B-score (activity score, 25-100; higher = stronger inhibition) entry was “inactive”.
Take `Cc1ccc(-c2noc(CSc3nnc(-c4cccs4)n3C)n2)cc1`: the normalized B-score (activity score, 25-100; higher = stronger inhibition) entry is “inactive”.
Take `Cn1cncc1COC(=O)c1ccc(Cl)cc1`: the normalized B-score (activity score, 25-100; higher = stronger inhibition) entry was “inactive”.
`CC(=O)NCCc1nc2cc(NC(=O)c3ccccc3)ccc2n1C`: the normalized B-score (activity score, 25-100; higher = stronger inhibition) entry is “inactive”.
As for `N=c1oc2ccccc2cc1C(=O)NCc1ccccc1`, the normalized B-score (activity score, 25-100; higher = stronger inhibition) entry is “inactive”.
